The values below come from PubChem BioAssay (NCI).

Structures are written as SMILES. This is part of a sample that, as a whole, favours compounds with a hit. Of some 83,000 tested, about 20% had one in any assay.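 Interpretation: 100, growth as untreated; towards 0, rising growth inhibition; 0, no net growth; 0 to -100, cell death. Compounds scoring below 10 were considered active.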 Values without a mark were called inactive. Calls of active or inactive are those of the source.

What all share (assay): NCI-60 one-dose screen, 48 h (100 = growth as untreated, 0 = no growth, -100 = all killed)
Holding throughout (details): 10 µM unless noted

Test [1] relates to DU-145 prostate.
Test [2] deals with K-562 leukemia.
The subject of test [3] is MALME-3M melanoma.
Test [4] deals with MDA-MB-231 breast.
Test [5] has as its system RXF 393 renal.
Test [6] concerns SF-268 CNS.
In test [7] the test system is SF-295 CNS.
Test [8] concerns SF-539 CNS.
Test [9] has as its system UACC-257 melanoma.
For test [10], the system named is M14 melanoma.

`COc1cc(C(F)(F)F)ccc1-c1cc(-c2ccc(F)cc2)n[nH]1`: the growth in [1] is 95.7%; in [2], 97.5%; in test [3], 90.8%; in [4], 80.2%; in [5], 92.4%; in test [6] it was 101%. For the same compound, the growth was 97.6% in test [7], 91.2% in test [8], 82.5% in test [9] and 93.1% in [10].

In the case of `CCCCCCCC/C=C\CCCCCCCCOc1cccc(CC(=O)NCC[N+](C)(C)C)c1`, the growth in test [1] was 94.4%; in [2] it was 85.5%; in test [3], 90.1%; in test [4], 87.3%; in [5], 13.8%; in test [6], 71.5%. Further, the growth in [7] was 87.1%; in test [8] it was 92.2%; in test [9], 103%; in test [10] it was 75.3%.

`CCOC(=O)n1cc(C2=C(c3cn(C)c4ccccc34)COC2=O)c2ccccc21`: the growth was -14.3% (active) in test [1]; 5.86% (active) in [2]; 37.2% in [3]; 25.5% in [4]; 19.6% in test [5]; 26% in test [6]. Besides, the growth in test [7] is 1.58% (active); in test [8], -16.3% (active); in test [9] it was 55.1%; in [10] it was 20.1%.

On to `COc1cc(C2C3=C(COC3=O)N(CCO)c3cc4c(cc32)OCO4)cc(OC)c1O` (stereo not given), for which the growth in test [1] was 11.3%; in test [2], 27.9%; in test [3], 35.3%; in test [4], 54%; in test [5] it was 13.1%; in test [6], 51.1%. The growth was 8.07% (active) in test [7], 12.7% in test [8], 14.5% in [9] and 9.86% (active) in test [10].

As for `N#Cc1c(-c2cccc(F)c2)cc(-c2ccc(Br)s2)[nH]c1=O`, the growth in test [1] is 90.1%; in test [2], 24.5%; in test [3], 67.2%; in [4] it was 79.7%; in [5], 87.3%; in test [6] it was 83.1%. For the same compound, the growth in [7] is 73.4%; in test [8], 83.6%; in [9] it was 87.4%; in test [10], 39.8%.

`Cc1cc(=O)c2c(C)ccc(C)c2[nH]1`: the growth in test [1] is 115%; in test [2], 109%; in test [3], 102%; in test [4], 99.3%; in [5], 90.7%; in test [6] it was 96.8%. Also, the growth is 91.4% in test [7], 107% in test [8], 80.5% in test [9] and 97.8% in test [10].

In the case of `COc1ccc(-n2ncc3c2ccc2cc(S(=O)(=O)c4ccccc4)c(=O)n(C)c23)cc1`, the growth in [1] was 77.7%; in test [2], 113%; in test [3], 88.7%; in [4] it was 74%; in [5], 67.9%; in test [6] it was 69.2%. Further, the growth in test [7] is 96.5%; in test [8] it was 63.7%; in test [9], 92.9%; in test [10], 92.8%.

Regarding `COc1ccc(/C=N\N2CCOCC2)cc1OC1CCCC1`, the growth is 102% in test [1]; 108% in [2]; 127% in [3]; 110% in test [4]; 113% in [5]; 94.8% in [6]. The growth is 98.1% in [7], 94.9% in test [8], 102% in test [9] and 92.7% in [10].

Turning to `O=c1oc2ccccc2cc1-c1csc(N=Nc2c(O)[nH]c3ccc(Br)cc23)n1`, the growth in test [1] was 109%; in test [2], 111%; in test [3], 99%; in test [4], 95.6%; in test [5], 115%; in [6], 101%. For the same compound, the growth was 101% in test [7], 99.5% in test [8], 97.3% in test [9] and 105% in [10].

As for `CCOC(=O)c1cc2c(n(C)c1=O)-c1cnn(-c3ccc(OC)cc3)c1CC2`, the growth in test [1] was 117%; in [2], 104%; in [3], 95.1%; in [4] it was 97.9%; in test [5], 102%; in [6], 99.8%. Moreover, the growth is 91.7% in test [7], 90.1% in test [8], 93.6% in test [9] and 106% in [10].

Consider `O=S(=O)(Nc1ccc(Cl)c(Cl)c1)c1ccc(-c2cnc(C3CC3)o2)cc1`, for which the growth is 15.3% in test [1]; 16.2% in test [2]; 53.3% in test [3]; 28.4% in [4]; -19.4% (active) in test [5]; 47.7% in test [6]. Also, the growth in test [7] was 14.9%; in test [8], -13.5% (active); in test [9] it was 63.1%; in [10], 14.1%.

Turning to `Cc1cccc2c(=O)c3c(sc12)c(NCCNCCO)nc1ccccc13`, the growth in test [1] was 27.3%; in [2], -65.7% (active); in [3] it was -42.2% (active); in test [4] it was -15.3% (active); in [5], 38.1%; in test [6] it was 56.6%. For the same compound, the growth in test [7] was 65%; in test [8], 50.6%; in [9], 77.8%; in [10], -56.4% (active).
